Sampled rows, rich in hits. Any-hit rate of the full collection: about 2.5%.
CASP6 VEID inh: inhibitors of human caspase-6; P55212; purified caspase-6, Z-VEID-R110 cleavage fluorescence; inhibition, % at 12.5 µM; 0.53% of 350,000 active;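 active = mean inhibition across replicates at least about 35%, with every replicate also reaching that limit, limit read from the data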;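 also: 0% = median of neutral control wells and 100% = no fluorescence left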
NSD2 HMT inh: blocks human histone methyltransferase NSD2. inhibition, % at 12.5 µM. 0.54% of 310,000 active. AID 743445. O96028. NSD2 peptide methylation, AlphaScreen, 120 min; in the data active = inhibition above about 50%
RAD52 inh: blocks human RAD52 DNA annealing; P43351; recombinant RAD52 DNA annealing, FRET fluorescence; inhibition, % at 18.7 µM; 0.46% of 360,000 active;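 active = every replicate showing at least 50% inhibition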
Target sequence (P43351 whole entry, looked up): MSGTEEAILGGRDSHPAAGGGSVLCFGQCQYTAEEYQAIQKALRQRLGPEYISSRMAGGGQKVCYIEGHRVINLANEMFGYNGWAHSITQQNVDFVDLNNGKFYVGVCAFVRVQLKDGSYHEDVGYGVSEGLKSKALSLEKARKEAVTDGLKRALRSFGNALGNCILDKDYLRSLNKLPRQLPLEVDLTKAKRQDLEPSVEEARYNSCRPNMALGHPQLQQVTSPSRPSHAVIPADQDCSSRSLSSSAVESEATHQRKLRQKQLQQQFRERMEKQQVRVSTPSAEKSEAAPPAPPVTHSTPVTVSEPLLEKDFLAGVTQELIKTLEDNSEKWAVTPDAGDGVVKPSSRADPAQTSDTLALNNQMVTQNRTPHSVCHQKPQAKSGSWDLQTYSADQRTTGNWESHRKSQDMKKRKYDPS
rRNA inh HTS: selective bacterial rRNA inhibition in E. coli. E. coli WT GFP vs humanized-ribosome RFP mutants, fluorescence, 24 h; active compounds read low; DMSO median 0, no signal -100. GFP signal change (wild-type ribosome), % (no concentration beside the values). 1.6% of 350,000 active. AID 720706;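 active = significant combined selectivity score with lowered wild-type GFP, culture density cut under 30%, mutant RFP and density less affected; inactive = any of these conditions unmet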
MLL AF4-AF9 inh: blocks AF4 peptide binding to human AF9 | P42568 | AlphaScreen, biotin-AF4 peptide binding to FLAG-AF9 | inhibition, % at 10 µM | 0.47% of 350,000 active | AID 651704;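 active = every replicate reaching a set inhibition limit, whatever the replicate mean, cut at about 25% in these data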;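 also: 0% = plate neutral control median and 100% = total signal loss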
Numbers without * were called inactive; ! = not confirmed by another sample.

Screening CC(=O)N1CCn2c3c(c4cc(C)ccc42)CCCC31 (centres undefined) returned CASP6 VEID inh 0, NSD2 HMT inh 8, RAD52 inh -15, rRNA inh HTS -14 and MLL AF4-AF9 inh 6.
For CCOC(=O)C(C)N1C(=O)S/C(=C\c2ccc(-c3ccccc3C(=O)O)o2)C1=O (centres undefined) the results were CASP6 VEID inh 60*, NSD2 HMT inh 49, RAD52 inh -119, rRNA inh HTS -3 and MLL AF4-AF9 inh 0.
Screening C[C@@H]1CN([C@H](C)CO)C(=O)Cc2cc(NC(=O)CCCN(C)C)ccc2O[C@H]1CN(C)Cc1ccc(-c2ccccc2)cc1 returned CASP6 VEID inh 4, RAD52 inh 73*, rRNA inh HTS -60 and MLL AF4-AF9 inh 7.
`CC(C)C#Cc1cnc2c(c1)C(=O)N([C@@H](C)CO)C[C@@H](C)[C@@H](CN(C)Cc1ccccc1F)O2` gave CASP6 VEID inh 3, RAD52 inh 12, rRNA inh HTS 4 and MLL AF4-AF9 inh -1.
Screening CCN(CC)c1ccc(C(=S)NC2CCCCC2)cc1 returned CASP6 VEID inh 3, NSD2 HMT inh 4, RAD52 inh -12, rRNA inh HTS -21* and MLL AF4-AF9 inh 9.
Screening COc1ccccc1NC1=C(N2CCCCC2)C(=O)c2ccccc2C1=O returned NSD2 HMT inh 93*.
For Cc1cccc(-c2ccc(C3[C@@H]4CN(C(=O)C5CCCCC5)C[C@H]3N4)cc2)c1 (some centres undefined) the results were rRNA inh HTS -61.
`COc1ccc(S(=O)(=O)Nc2ccc3c(c2)C(=O)N([C@@H](C)CO)C[C@H](C)[C@H](CN(C)C(=O)Nc2ccc4c(c2)OCO4)O3)cc1` gave rRNA inh HTS 1.
Screening Cc1ccccc1OCCNC(=O)CNC(=O)c1ccccc1O returned CASP6 VEID inh -1, NSD2 HMT inh -2, RAD52 inh -2, rRNA inh HTS -27* and MLL AF4-AF9 inh 0.
For O=C(C[C@H]1CC[C@H](NS(=O)(=O)c2ccccc2)[C@H](CO)O1)NCCN1CCCCC1 the results were CASP6 VEID inh -7, RAD52 inh 2, rRNA inh HTS 1 and MLL AF4-AF9 inh 1.
N#Cc1c(-c2ccccc2)nc(SCC(=O)N(c2ccccc2)c2ccccc2)[nH]c1=O was read as CASP6 VEID inh 3, NSD2 HMT inh 9, RAD52 inh -24, rRNA inh HTS -49* and MLL AF4-AF9 inh 3.
Screening CCOc1cc(NCc2ccccc2)c2ncn(C(C)C)c2c1 returned CASP6 VEID inh 2, RAD52 inh -27, rRNA inh HTS -56 and MLL AF4-AF9 inh 22.
CC1=C(C(=O)OCc2ccccc2)C(c2ccc3ccccc3c2)NC(=O)N1CCCC(=O)O (centres undefined) was read as CASP6 VEID inh 0, RAD52 inh -26, rRNA inh HTS -16* and MLL AF4-AF9 inh 0.
For C[C@H](NC(=O)c1ccccc1)C(=O)Nc1nc(-c2ccccn2)cs1 the results were CASP6 VEID inh -2, NSD2 HMT inh -3, RAD52 inh -23, rRNA inh HTS -29 and MLL AF4-AF9 inh -2.
`N#C/C(=N/O)c1nc(-c2ccc(F)cc2)cs1` gave CASP6 VEID inh 2, NSD2 HMT inh 0, RAD52 inh -13, rRNA inh HTS -41* and MLL AF4-AF9 inh -10.
`C[C@H](CO)N1C[C@H](C)[C@H](CN(C)S(=O)(=O)c2cn(C)cn2)Oc2ccc(NS(=O)(=O)c3cn(C)cn3)cc2C1=O` gave rRNA inh HTS 2.
Screening O=c1oc2ccccc2c(O)c1CN1CCCCC1 returned NSD2 HMT inh 0.
Screening C[C@H](CO)N1C[C@H](C)[C@@H](CN(C)Cc2ccc(Cl)c(Cl)c2)Oc2ccc(NC(=O)Nc3cccc4ccccc34)cc2CC1=O returned CASP6 VEID inh -2, RAD52 inh 54*, rRNA inh HTS 5 and MLL AF4-AF9 inh 2.
Screening O=C(NCC[C@@H]1CC[C@@H](NC(=O)c2cccnc2)[C@H](CO)O1)Nc1ccc(C(F)(F)F)cc1 returned CASP6 VEID inh -86, RAD52 inh 47, rRNA inh HTS -2 and MLL AF4-AF9 inh 26*.
CCN(c1ccccc1)S(=O)(=O)c1cc(C(=O)O)ccc1C was read as NSD2 HMT inh active.
For C[C@@H]1CN([C@@H](C)CO)C(=O)c2cc(N(C)C)ccc2O[C@H]1CN(C)Cc1ccc(Cl)c(Cl)c1 the results were CASP6 VEID inh 0, RAD52 inh 21, rRNA inh HTS -10 and MLL AF4-AF9 inh 11.
Screening CN=C(Nc1cccnc1)c1cccc(C(F)(F)F)c1 returned CASP6 VEID inh 65*, NSD2 HMT inh 6, RAD52 inh 0, rRNA inh HTS 4 and MLL AF4-AF9 inh 0.
CC(=O)c1ccc2c(c1)C1C=CCC1C(c1ccncc1)N2 (centres undefined) was read as NSD2 HMT inh 5.
Screening COc1cc(OC)c(OC)cc1CN1CCSCC1 returned CASP6 VEID inh 36*, NSD2 HMT inh -2, RAD52 inh -13, rRNA inh HTS 12 and MLL AF4-AF9 inh 3.
Screening C[C@@H]1CN([C@H](C)CO)S(=O)(=O)c2ccc(-c3cccc(C(=O)N(C)C)c3)cc2O[C@H]1CN(C)C(=O)Nc1ccccc1 returned CASP6 VEID inh -1, RAD52 inh 6, rRNA inh HTS 0 and MLL AF4-AF9 inh -10.
For O=C(Nc1nc2c(F)cccc2s1)c1cccs1 the results were NSD2 HMT inh -15.
C[C@@H]1CN([C@@H](C)CO)C(=O)c2cccc(NC(=O)Nc3ccccc3)c2O[C@@H]1CN(C)CC1CCCCC1 was read as CASP6 VEID inh 0, RAD52 inh 12, rRNA inh HTS 3 and MLL AF4-AF9 inh 0.
COc1ccc(OCC(O)CN(C2CCCCC2)C2CCCCC2)cc1 (centres undefined) was read as NSD2 HMT inh 4.
Cc1ccc(-n2c(C(C)C)nc3oc4ccccc4c(=O)c3c2=O)cc1 was read as CASP6 VEID inh 1, NSD2 HMT inh -1, RAD52 inh -1, rRNA inh HTS -32* and MLL AF4-AF9 inh -2.
O=C(N/N=C/c1cccnc1)c1ccc(CN2c3cccc4cccc(c34)S2(=O)=O)cc1 was read as CASP6 VEID inh -3, RAD52 inh -28, rRNA inh HTS -18* and MLL AF4-AF9 inh 2.
For COc1ccc(N2CCN(C(=O)CCCC(=O)c3ccccc3)CC2)cc1 the results were CASP6 VEID inh -3, RAD52 inh -12, rRNA inh HTS -9 and MLL AF4-AF9 inh 9.
For O=C(Nc1ccc(F)cc1)N1CCCCN2[C@H](CO)[C@@H](c3ccc(-c4ccccc4F)cc3)[C@@H]2C1 the results were CASP6 VEID inh 1, RAD52 inh 49 and MLL AF4-AF9 inh -6.

Bioassay records as filed in PubChem BioAssay.
